About 150 (12%) of roughly 1,300 compounds were called active. Entries that show only a call come without a potency. Not shown: some 30% with an inconclusive outcome. The call rests on the fitted dose curve; in most records, active means well fitted cell-killing curve with a large enough effect; inconclusive means small, poorly fitted or top-dose-only effect, or effect the other way; inactive means flat fitted curve, though single readings scatter. For the sample, actives were picked, then their nearest neighbours and some compounds at random.
Assay: qHTS of small molecules that selectively kill Giardia lamblia: Hit Validation in HepG2 cytotox;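 further: compound exposure lasted overnight at 37 deg C; nearly all actives have a fitted effect of over 55% in size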
Details: cell viability; Potency: HepG2 cytotoxicity; series mostly up to 38.3 µM
In short: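 HepG2 cells seeded and incubated overnight at 37 deg C, then 23 nL compound added by pintool and incubated overnight at 37 deg C. Viability read as ATP luminescence with ATPLite after 15 min at room temperature.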
With `O=C(COc1cccnc1[N+](=O)[O-])NCc1ccc(F)cc1` the Potency was “inactive”.
For `COc1ccc2oc(=Nc3ccccc3)c(-c3nc4ccccc4[nH]3)cc2c1`, the Potency was 7.36 µM (active).
With `Cc1cnc([N+](=O)[O-])n1CCOC(=O)NC(=O)c1c(F)cccc1F` the Potency was “inactive”.
In the case of `COc1cc2nc(N3CCN(c4cc(C)ccc4C)CC3)nc(N)c2cc1OC`, the Potency is reported as 9.27 µM (active).
For `CC(=O)NC(Cc1cccc(F)c1)C(=O)NC1CCN(c2ncccc2[N+](=O)[O-])CC1` (configuration not stated), the Potency was “inactive”.
For `C=CCn1c(C)cc(C(=O)COc2ccc(C)nc2[N+](=O)[O-])c1C`, the Potency was “inactive”.
For `O=[N+]([O-])c1ccc(N=NN(CCO)CCO)cc1`, the Potency was “inactive”.
In the case of `C/C(=N\NC(=O)COc1ccc(C)cc1Br)c1cc([N+](=O)[O-])cs1`, the Potency is reported as “inactive”.
In the case of `O=C(N/N=C/c1ccc([N+](=O)[O-])o1)c1cn(-c2ccccc2)nc1-c1ccc(F)cc1`, the Potency is reported as “inactive”.
For `CCN(CCCNC(=O)c1nn(C)c2c1CS(=O)(=O)c1ccccc1-2)Cc1ccccc1`, the Potency was “inactive”.
In the case of `O=c1c2c(-c3ccccc3)csc2ncn1/N=C/c1ccc(O)c([N+](=O)[O-])c1`, the Potency is reported as “inactive”.
With `CCOc1cc(C=O)ccc1OCCn1c([N+](=O)[O-])cnc1C` the Potency was “inactive”.
With `[O-][n+]1c2cc(C(F)(F)F)ccc2c2n1CCN=C2c1ccc(Cl)cc1` the Potency was “inactive”.
In the case of `O=[N+]([O-])c1[nH]cnc1/C=C/c1ccccc1`, the Potency is reported as “inactive”.
With `O=C(Nc1ccccc1N1CCOCC1)c1ccc([N+](=O)[O-])o1` the Potency was “inactive”.
With `O=[N+]([O-])c1nn(-c2ccccc2)[n+]([O-])c1N1CCN(c2ccccc2)CC1` the Potency was “inactive”.
In the case of `CC(C)(C)C(=O)N1CCN(c2ccc(NC(=O)c3ccc([N+](=O)[O-])o3)cc2)CC1`, the Potency is reported as 6.56 µM (active).
For `CN(C(=O)c1ccc(F)c(S(=O)(=O)N2CCOCC2)c1)C1CCCCC1`, the Potency was “inactive”.
For `COc1ccc(-n2nc([N+](=O)[O-])c(=NCCc3ccc(Cl)cc3)n2O)cc1`, the Potency was “inactive”.
With `COc1ccc(S(=O)(=O)N2CCN(C(=O)c3ccc([N+](=O)[O-])o3)CC2)cc1` the Potency was “inactive”.
In the case of `CCOC(=O)N/N=C\c1ccc([N+](=O)[O-])o1`, the Potency is reported as “inactive”.
In the case of `COc1ccc(C)cc1NC(=O)c1cc(S(=O)(=O)N2CCCC2)cn1C`, the Potency is reported as “inactive”.
In the case of `Cc1ccc(OCC(=O)Nc2nc(C)c(Cl)cc2Cl)c([N+](=O)[O-])n1`, the Potency is reported as “inactive”.
In the case of `Cc1cc(N/N=C/c2ccc([N+](=O)[O-])o2)nc2ccccc12`, the Potency is reported as “inactive”.
With `Cc1nc2ccccn2c1C(=O)N/N=C/c1ccc([N+](=O)[O-])o1` the Potency was 14.7 µM (active).
In the case of `Cc1ccc(C(=O)Nc2ncc([N+](=O)[O-])s2)cc1`, the Potency is reported as 6.56 µM (active).
For `C=CCNC(=O)c1ccccc1NC(=O)COc1ccccc1`, the Potency was “inactive”.
In the case of `O=[N+]([O-])c1ccc(CSc2nnc(-c3cnccn3)o2)cc1`, the Potency is reported as “inactive”.
With `COc1ccc(S(=O)(=O)N2CCOCC2)cc1NC(=O)COc1cccnc1[N+](=O)[O-]` the Potency was “inactive”.
For `[O-][n+]1c2ccccc2c2n1CCCN=C2c1ccc(Cl)cc1`, the Potency was “inactive”.
With `CC(=O)c1c(COC(=O)c2ccccc2Cl)nc2ccccc2[n+]1[O-]` the Potency was “inactive”.
In the case of `N/C(=N/OC(=O)c1ccc(Cl)cc1)c1ncc([N+](=O)[O-])s1`, the Potency is reported as “inactive”.
With `CCOC(=O)Cc1csc(SCC(=O)NC2CCCCC2)n1` the Potency was “inactive”.
With `Clc1ccc2c(N/N=C/c3cccc(Br)c3)ccnc2c1` the Potency was 11.7 µM (active).
In the case of `Cc1ccc(C2=NCCn3c2c2ccc(C(F)(F)F)cc2[n+]3[O-])cc1`, the Potency is reported as “inactive”.
For `CCNc1ccc(N=Nc2c(C)n(C)n(-c3ccccc3)c2=O)cc1`, the Potency was “inactive”.
With `COc1ccc(OC)c(CCNC(=O)CSc2ccsc2[N+](=O)[O-])c1` the Potency was “inactive”.
With `Cc1cc2nc(-c3ccc[nH]c3=O)[nH]c2cc1C` the Potency was 2.33 µM (active).
For `COc1cccc([C@@H]2CC=C(C(=O)O)[C@H](c3cccc(Cl)c3)N2S(=O)(=O)c2ccc(C)cc2)c1`, the Potency was “inactive”.
In the case of `CCN(CC)CCCC(C)Nc1cc(/C=C/c2ccccc2Cl)nc2cc(Cl)ccc12` (configuration not stated), the Potency is reported as 2.07 µM (active).
With `N/C(=N\O)c1ccc([N+](=O)[O-])s1` the Potency was “inactive”.
In the case of `Cc1ccc(-c2[nH][nH]c(=O)c(=O)c2N=Nc2ccccc2)cc1`, the Potency is reported as “inactive”.
In the case of `N#C/C(=C\c1ccc(O)c([N+](=O)[O-])c1)C(=O)NCc1ccccc1`, the Potency is reported as “inactive”.
For `C(=C\c1nc2ccccc2s1)/c1ccc2c(c1)OCO2`, the Potency was 2.07 µM (active).
For `Cc1ccc(N=c2c([N+](=O)[O-])nn(-c3ccc4c(c3)OCCO4)n2O)cc1F`, the Potency was “inactive”.
For `COc1ccc2c(c1)C1OCCC1C(c1ccco1)N2` (configuration not stated), the Potency was 10.4 µM (active).
For `COc1ccc(CC(NC(C)=O)C(=O)NC2CCN(c3ncccc3[N+](=O)[O-])CC2)cc1` (configuration not stated), the Potency was “inactive”.
With `Cc1ccc(OCC(=O)c2cc(C)n(-c3ccccc3)c2C)c([N+](=O)[O-])n1` the Potency was “inactive”.
In the case of `CC(=O)Oc1ccc2c(=O)c(Oc3ccccc3[N+](=O)[O-])coc2c1`, the Potency is reported as “inactive”.
In the case of `O=[N+]([O-])c1ccc2nc(-c3ccc(OC(F)F)cc3)cn2c1`, the Potency is reported as “inactive”.
With `NC(=O)C1CCN(c2ncccc2[N+](=O)[O-])CC1` the Potency was “inactive”.
In the case of `O=C1S/C(=C\c2ccc(O)c([N+](=O)[O-])c2)C(=O)N1Cc1cccc([N+](=O)[O-])c1`, the Potency is reported as “inactive”.
For `CN(C)C(=O)COC(=O)c1cccc(S(=O)(=O)N2CC3(C)CC2CC(C)(C)C3)c1` (configuration not stated), the Potency was “inactive”.
For `O=C(CN(C1CCCCC1)S(=O)(=O)c1ccc(F)cc1)NCC1CCCO1` (configuration not stated), the Potency was 4.65 µM (active).
For `O=c1[nH]c(=O)c2cc([N+](=O)[O-])cc([N+](=O)[O-])c2[nH]1`, the Potency was “inactive”.
With `COc1cc2c(cc1OC)-c1c(OC)c(OC)cc3ccnc(c13)C2=O` the Potency was “inactive”.
In the case of `Cc1ncc([N+](=O)[O-])n1CCOC(=O)c1ccccc1`, the Potency is reported as “inactive”.
With `CC(=O)NC(Cc1cccc(C)c1)C(=O)NC1CCN(c2ncccc2[N+](=O)[O-])CC1` (configuration not stated) the Potency was “inactive”.
For `CCCn1c(C)cc(C(=O)COc2ccc(C)nc2[N+](=O)[O-])c1C`, the Potency was “inactive”.
With `COc1ccc(-n2nc([N+](=O)[O-])c(=NC3CCN(Cc4ccccc4)CC3)n2O)cc1` the Potency was “inactive”.
For `C[C@@H]1CN([C@@H](C)CO)C(=O)c2cccc(NS(=O)(=O)c3cccs3)c2O[C@H]1CN(C)Cc1ccc(C(F)(F)F)cc1`, the Potency was “inactive”.
In the case of `Cc1ccc(C2=NCCn3c2c2ccc([N+](=O)[O-])cc2[n+]3[O-])cc1`, the Potency is reported as “inactive”.
With `COc1ccc(-n2nc([N+](=O)[O-])c(=NCc3ccc4c(c3)OCO4)n2O)cc1` the Potency was “inactive”.
In the case of `CC(C)C(=O)NC(=S)Nc1ccc(S(=O)(=O)N2CCCC2)cc1`, the Potency is reported as “inactive”.
For `Cn1nc(N)c2c(-c3ccccc3)c(C#N)c(N)nc21`, the Potency was “inactive”.
With `N#Cc1c(Nc2ccccc2)[n+]([O-])c2ccc(Cl)cc2[n+]1[O-]` the Potency was 3.29 µM (active).
In the case of `Cc1ncc(CO)c(/C=N/NC(=O)c2cc3c(s2)CCCC3)c1O`, the Potency is reported as 2.07 µM (active).
In the case of `Cc1onc(NC(=O)c2ccc([N+](=O)[O-])o2)c1Br`, the Potency is reported as “inactive”.
In the case of `COC(=O)c1sc(NC(=O)c2ccc([N+](=O)[O-])o2)c(C#N)c1C`, the Potency is reported as “inactive”.
With `Cc1cnc([N+](=O)[O-])n1CCOC(=O)NC(=O)c1ccc(F)cc1` the Potency was “inactive”.
In the case of `O=[N+]([O-])C(/C=C(\Cl)[N+](=O)[O-])=C(N1CCCCC1)N1CCCCC1`, the Potency is reported as “inactive”.
With `N=NC(=O)c1ccccc1Nc1c(O)[nH]c2ccccc12` the Potency was 16.5 µM (active).
For `Cc1onc(-c2ccccc2)c1C(=O)N(Cc1ccccc1)C(C)C`, the Potency was “inactive”.
With `Cc1ccc(-n2c(C)cc(C(=O)COc3cccnc3[N+](=O)[O-])c2C)cc1` the Potency was “inactive”.
For `O=C(COc1cccnc1[N+](=O)[O-])Nc1cccc(S(=O)(=O)N2CCCCC2)c1`, the Potency was “inactive”.
With `O=[N+]([O-])c1cc(S(=O)(=O)N2CCCC2)ccc1N/N=C/c1ccncc1` the Potency was “inactive”.
With `CC(C)OC(=O)Nc1ccc2c(c1)N(C(=O)N1CCN(C)CC1)c1ccccc1CC2` the Potency was 0.521 µM (active).
With `O=[N+]([O-])c1ncn(Cc2c(Cl)cccc2Cl)n1` the Potency was “inactive”.
With `Cc1cc(C)n(S(=O)(=O)c2ccccc2[N+](=O)[O-])n1` the Potency was “inactive”.
With `CC(=O)Nc1nc(-c2cc([N+](=O)[O-])cs2)cs1` the Potency was “inactive”.
For `Cc1cnc([N+](=O)[O-])n1CCOC(=O)NC(=O)c1ccc(C(F)(F)F)cc1`, the Potency was “inactive”.
With `CC(=O)c1c(C)n([O-])c2cc(C)ccc2[n+]1=O` the Potency was “inactive”.
For `Cc1ccc(C)c(Sc2ccc(NC(=O)CCl)cc2)c1`, the Potency was “inactive”.
For `CCS(=O)(=O)CCn1c([N+](=O)[O-])cnc1C`, the Potency was “inactive”.
For `CCOC(=O)C1=C(C)N=c2s/c(=C/c3cccc([N+](=O)[O-])c3O)c(=O)n2C1c1cc(OC)c(OC)c(OC)c1` (configuration not stated), the Potency was “inactive”.
In the case of `NC(=O)c1oc2ccccc2c1NC(=O)c1ccc([N+](=O)[O-])o1`, the Potency is reported as 2.61 µM (active).
With `O=C(CSc1ccsc1[N+](=O)[O-])N1CCN(c2ccccn2)CC1` the Potency was “inactive”.
With `CCCc1nc2c(=O)n(C)c(=O)nc-2n(C)n1` the Potency was 8.26 µM (active).
For `CC(=O)Nc1ccc(NS(=O)(=O)c2ccc(C)cc2)c([N+](=O)[O-])c1`, the Potency was “inactive”.
In the case of `Nc1nc(F)nc2c1ncn2[C@@H]1O[C@H](CO)[C@@H](O)[C@@H]1O`, the Potency is reported as “inactive”.
With `Cc1ccc(NC(=O)COc2cccnc2[N+](=O)[O-])cc1S(=O)(=O)N1CCCCC1` the Potency was “inactive”.
In the case of `Cc1nc2c(o1)C(=O)c1ccccc1C2=Nc1ccccc1`, the Potency is reported as 4.65 µM (active).

Source: PubChem BioAssay AID588382 (National Center for Advancing Translational Sciences (NCATS), 2011)
Potency means the concentration at half of the fitted maximal effect.
